In PubChem BioAssay (NCI):
The panel holds about 83,000 compounds, 20% with a hit somewhere; the sample as a whole holds those more often.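 The endpoint reported here, percent growth, reads 100 for growth as untreated, 0 for no net growth and -100 for all cells dead.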 Activity calls are given as the source filed them. The calls were made as follows: active = growth percent below 10; inactive = the rest.

What follows are compounds tested on A549/ATCC NSCLC (assay: NCI-60 one-dose screen, 48 h (100 = growth as untreated, 0 = no growth, -100 = all killed)). Conditions: 10 µM unless noted.
With CC1=C([Te]c2ccc(O)cc2)C(=O)c2ccccc2C1=O the growth was 6.97% (active).
For O=C1NC(=O)C(=Cc2cn(CCCCCCn3c4ccccc4c(=O)c4ccccc43)c3ccccc23)C(=O)N1, the growth was 92.4% (inactive).
For CC(C)OC(=O)[C@H](C)NP(=O)(Oc1ccccc1)C1CCCN(O)C1=O (some centres not stated), the growth was 105% (inactive).
In the case of CCCCCCC(=O)NC1=C(N2CC2)C(=O)C(NC(=O)CCCCCC)=C(N2CC2)C1=O, the growth is reported as 42.3% (inactive).
COc1ccc(/C=C\c2cc(OC)c(OC)c(OC)c2)cc1NS(=O)(=O)c1ccc(Cl)cc1 was tested, and the growth was 58.9% (inactive).
With CC[C@H](C)[C@H](NC(=O)[C@H]1CCCCN1C)C(=O)N(C)[C@H](CC(=O)c1nc(C(=O)N[C@@H](Cc2ccccc2)C[C@H](C)C(=O)O)cs1)C(C)C the growth was 94.8% (inactive).
With C[C@]12C[C@@H](CO)[C@H](O)C[C@@H]1CC[C@@H]1[C@@H]2CC[C@]2(C)[C@@H](O)CC[C@@H]12 the growth was 99.7% (inactive).
With [Cl][Hg][c]1cc[c]([Hg][Cl])o1 the growth was 88.4% (inactive).
For NC(=S)c1cn(C2OC(CO)C(O)C2O)c2ncnc(N)c12 (configuration not stated), the growth was 4.83% (active).
With COC(=O)CC[C@H](Cc1ccccc1)NC(=O)c1csc([C@@H](C[C@H](C(C)C)N(C)C(=O)[C@@H](NC(=O)[C@H]2CCCCN2C)C(C)C)OC(C)=O)n1 the growth was 40.4% (inactive).

The compounds below were run on 786-0 renal in the same assay as above. Conditions: 10 µM unless noted.
With O=C(CCl)c1ccc([N+](=O)[O-])o1 the growth was -28.7% (active).
With CCCCCSC1C2C(=O)C(Br)=CC13CCNc1c(O)c4c5c(c13)=[N+]2CCC=5C=N4 (configuration not stated) the growth was -50.3% (active).
For COc1ccc(C/C(C)=C(\c2ccc(OCCN3CCOCC3)cc2)c2ccc(OC(=O)Cc3ccccc3)cc2)cc1, the growth was -94.7% (active).
With Cn1cc(-c2csc(-c3cn(CCCCN4CCCCC4)c4ccc(F)cc34)n2)c2cccnc21 the growth was -62% (active).
COc1ccc2c(c1)c(-c1nc(-c3cn(C)c4ncccc34)cs1)cn2CCCCN1CCCCC1 was tested, and the growth was -90.8% (active).
C[n+]1c(/C=C/c2ccc(N(CCCl)CCCl)cc2)sc2ccccc21 was tested, and the growth was 50.3% (inactive).
For C=CC[Se]C(=O)c1ccccc1OC(C)=O, the growth was -7.14% (active).
For CC(=O)OC1CCC2C3CCC4=C/C(=N/OC(=O)c5ccc(N(CCCl)CCCl)cc5)CCC4(C)C3CC(C)C12 (configuration not stated), the growth was 87% (inactive).
In the case of CCCCCCCC[n+]1ccc2ccccc2c1, the growth is reported as 75.5% (inactive).
In the case of Cn1cccc1C1CC(=O)N(CCC[Se]C#N)C1=O (configuration not stated), the growth is reported as -73.2% (active).
In the case of C[Se]C(=O)c1ccccc1OC(C)=O, the growth is reported as 79.4% (inactive).
O=C1Nc2ccccc2C2c3cccn3-c3ccccc3CN12 (configuration not stated) was tested, and the growth was 66.3% (inactive).
For CCOC(=O)[C@@H](C)C[C@H](Cc1ccccc1)NC(=O)c1csc([C@@H](C[C@H](C(C)C)N(C)C(=O)[C@H](CCC(C)C)NC(=O)[C@H]2CCCCN2C)OC(C)=O)n1, the growth was 3.93% (active).
For COC(=O)[C@H](C[C@H](Cc1ccccc1)NC(=O)c1csc([C@@H](C[C@H](C(C)C)N(C)C(=O)[C@@H](NC(=O)[C@H]2CCCCN2C)C(C)C)OC(C)=O)n1)NC(=O)OCc1ccccc1, the growth was 15.2% [8.5 µM] (inactive).
For CC1(C)N=C(N)N=C(N)N1c1ccc(OCCCNC(=O)Nc2ccc(S(=O)(=O)F)cc2)c(Cl)c1, the growth was 27.5% (inactive).
With O=C(CN1CCN(C(=O)c2ccco2)CC1)Nc1ccc(Cl)cc1C(=O)c1ccccc1Cl the growth was 95.8% (inactive).
Cc1cc(N(CCCl)CCCl)ccc1C=Nc1ccccc1-c1ccccc1 was tested, and the growth was 52.1% (inactive).
In the case of Cn1cc(-c2csc(-c3cn(CCN4CCOCC4)c4ccccc34)n2)c2cccnc21, the growth is reported as 75.5% (inactive).
With CCOC(=O)[C@@H](C)C[C@H](Cc1ccccc1)NC(=O)c1csc([C@@H](C[C@H](C(C)C)N(C)C(=O)[C@H](CC)NC(=O)[C@H]2CCCCN2C)OC(C)=O)n1 the growth was 8.33% (active).
ClC1=C(Cl)C(Cl)(C2(Cl)C(Cl)=C(Cl)C(Cl)=C2Cl)C(Cl)=C1Cl was tested, and the growth was -66.4% (active).
With O=C([O][Hg][CH2]C1OCCOC1[CH2][Hg][O]C(=O)c1ccccc1)c1ccccc1 (configuration not stated) the growth was 79.4% (inactive).
COc1ccc([As]=[As]c2ccc(OC)c(NCS(=O)(=O)O)c2)cc1NCS(=O)(=O)O (configuration not stated) was tested, and the growth was -46.4% (active).
In the case of [Cl][Hg][n]1c(-c2ccco2)nc2ccccc21, the growth is reported as 107% (inactive).
For CCC[CH2][Sn]([CH2]CCC)([CH2]CCC)[O]c1ccc(Cl)cc1Cl, the growth was -93.8% (active).
NC(CCl)CCl was tested, and the growth was 107% (inactive).
With CN1CCC(c2c[nH]c3ccccc23)C1 (configuration not stated) the growth was 99.3% (inactive).
CCCCCCCCCCCCCCCCCC1OC[C@@H](COC(=O)O[C@@H](C(=O)O[C@H]2C[C@@]3(O)[C@@H](OC(=O)c4ccccc4)[C@@H]4[C@]5(OC(C)=O)CO[C@@H]5C[C@H](O)[C@@]4(C)C(=O)[C@H](OC(C)=O)C(=C2C)C3(C)C)[C@@H](NC(=O)c2ccccc2)c2ccccc2)O1 (some centres not stated) was tested, and the growth was 90.6% (inactive).
In the case of CC1=C([Te]c2ccc(O)cc2)C(=O)c2ccccc2C1=O, the growth is reported as -1.41% (active).
With O=C1NC(=O)C(=Cc2cn(CCCCCCn3c4ccccc4c(=O)c4ccccc43)c3ccccc23)C(=O)N1 the growth was 96.8% (inactive).
In the case of CC(C)OC(=O)[C@H](C)NP(=O)(Oc1ccccc1)C1CCCN(O)C1=O (some centres not stated), the growth is reported as 94.3% (inactive).
CCCCCCC(=O)NC1=C(N2CC2)C(=O)C(NC(=O)CCCCCC)=C(N2CC2)C1=O was tested, and the growth was 33.6% (inactive).
With COc1ccc(/C=C\c2cc(OC)c(OC)c(OC)c2)cc1NS(=O)(=O)c1ccc(Cl)cc1 the growth was 78% (inactive).
CC[C@H](C)[C@H](NC(=O)[C@H]1CCCCN1C)C(=O)N(C)[C@H](CC(=O)c1nc(C(=O)N[C@@H](Cc2ccccc2)C[C@H](C)C(=O)O)cs1)C(C)C was tested, and the growth was 89.7% (inactive).
In the case of C[C@]12C[C@@H](CO)[C@H](O)C[C@@H]1CC[C@@H]1[C@@H]2CC[C@]2(C)[C@@H](O)CC[C@@H]12, the growth is reported as 102% (inactive).
[Cl][Hg][c]1cc[c]([Hg][Cl])o1 was tested, and the growth was -74.8% (active).
For NC(=S)c1cn(C2OC(CO)C(O)C2O)c2ncnc(N)c12 (configuration not stated), the growth was -15.9% (active).
COC(=O)CC[C@H](Cc1ccccc1)NC(=O)c1csc([C@@H](C[C@H](C(C)C)N(C)C(=O)[C@@H](NC(=O)[C@H]2CCCCN2C)C(C)C)OC(C)=O)n1 was tested, and the growth was 34.8% (inactive).
